Compounds with a hit are over-represented: about 6.9% of the library has one in this group of screens.
Vif-APOBEC3F blk = qHTS for Inhibitors of Vif-A3F Interactions: qHTS; AID 602313, 2012; hit rate 0.2% among 390,000; Potency, µM (highest dose often 46.1 µM), inactives show at the highest dose activity, negative = active; HeLa A3F-eYFP + Vif (tagged APOBEC3F with the HIV-1 protein that degrades it), YFP fluorescence increase; note: potency is the fitted concentration of half-maximal effect; % of control where 0% means no effect; nearly all actives have a fitted effect of over 65% in size
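HeLa cells stably expressing Vif plus C-terminally eYFP-tagged A3F were seeded, incubated overnight at 37 deg C, dosed with compound, incubated overnight again at 37 deg C. Yellow fluorescence (Ex 488/Em 500-530) reported blocked Vif-mediated A3F-eYFP degradation.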
Giardia kill = Small Molecules that selectively kill Giardia lamblia: qHTS. activity change, % at 7.66 µM, hits read low. hit rate 0.15% among 340,000. Giardia lamblia trophozoite viability; in the data active = activity change below about -80%; inconclusive = between about -30% and that limit;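 note: parasites exposed to compound for two days anaerobically before the ATP read; % is set by controls: 0 for no effect and ±100 for the full control effect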
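Compounds were tested on trophozoites seeded at 100 cells/well and held 48 hrs at 37 deg C anaerobically. An ATP-based luminescent kit measured the remaining live cells.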
MCF10A rerep = A quantitative high throughput screen for small molecules that induce DNA re-replication in MCF 10a normal breast cells | MCF 10A DNA re-replication, Hoechst nuclear intensity, 48 h | Potency, µM (titrated, usually from 46.1 µM), for inactives: at the top dose activity, positive = re-replication, most hits filed as activators | hit rate 2.9% among 350,000 | AID 624296, 2012; note: potency is the fitted concentration of half-maximal effect; % of control where 0% means no effect; nearly all actives have a fitted effect of over 50% in size
SW480 rereplic = A quantitative high throughput screen for small molecules that induce DNA re-replication in SW480 colon adenocarcinoma cells; SW480 DNA re-replication, Hoechst DNA content imaging, 48 h; Potency, µM (doses to about 46.1 µM), inactives show at the highest dose re-replication activation, usual class: activators; hit rate 1.8% among 340,000; note: potency is the fitted concentration of half-maximal effect; % of control where 0% means no effect; nearly all actives have a fitted effect of over 55% in size
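250 cells/well; 23 nL cpd via pin tool; 48 hr, 37 C, 5% CO2; Hoechst 40 min; imager read of total nuclear intensity, ex 405/em 500-530 nm.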
IL-1B inflam inh = qHTS for Inhibitors of Inflammasome Signaling: IL-1-beta AlphaLISA Primary Screen. hit rate 4.7% among 360,000. THP-1 LPS/ATP IL-1B secretion, AlphaLISA, 16 h; stronger effect = lower value. activity change, % at 57.5 µM; in the data active = activity change below about -50%; inconclusive = mostly about -30% to -49%; note: % is set by controls: 0 for no effect and ±100 for the full control effect
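THP-1 cells pretreated 1 hr with compounds (up to 57.5 uM final), then stimulated with LPS (250 ng/mL final) plus ATP (1.25 mM final); secreted IL-1B measured by AlphaLISA after 16 hr, decreased signal indicating inhibition.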
Vif-A3G inh = qHTS for Inhibitors of Vif-A3G Interactions: qHTS | Potency, µM (doses to about 46.1 µM), for inactives: at the top dose activity, negative = active, hits mostly inhibitors | HeLa A3G-eYFP + Vif (tagged APOBEC3G with the HIV-1 protein that degrades it), YFP fluorescence, overnight | hit rate 0.076% among 410,000 | AID 602310, 2012 | DNA dC->dU-editing enzyme APOBEC-3G (Homo sapiens), Q9HC16; note: potency is the fitted concentration of half-maximal effect; % is set by controls: 0 for no effect and ±100 for the full control effect; nearly all actives have a fitted effect of over 60% in size
Target sequence (Q9HC16 whole entry, looked up): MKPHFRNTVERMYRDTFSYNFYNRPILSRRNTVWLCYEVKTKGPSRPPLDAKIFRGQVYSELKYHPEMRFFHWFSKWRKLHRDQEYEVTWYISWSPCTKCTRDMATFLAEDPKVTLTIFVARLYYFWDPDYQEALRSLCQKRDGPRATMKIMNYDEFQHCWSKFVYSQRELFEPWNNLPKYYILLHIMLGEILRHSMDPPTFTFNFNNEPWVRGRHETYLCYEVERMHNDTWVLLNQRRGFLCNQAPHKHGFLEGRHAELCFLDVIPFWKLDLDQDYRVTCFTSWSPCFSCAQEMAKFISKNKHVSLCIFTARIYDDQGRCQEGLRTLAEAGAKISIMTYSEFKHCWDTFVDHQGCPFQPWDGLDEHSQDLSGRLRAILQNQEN
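HeLa cells stably expressing Vif and C-terminally eYFP-tagged A3G, seeded overnight at 37 deg C, then exposed to compound by pintool overnight at 37 deg C. Rise in yellow fluorescence (Ex 488/Em 500-530, Acumen) marks blocked Vif-driven A3G degradation.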
An asterisk follows results filed as active; u = inconclusive; x = not tested or not shown. Unless noted, calls come from the whole dose curve; as a rule, active = well fitted curve in the direction sought with a large enough effect; inconclusive = small, poorly fitted or top-dose-only effect, or another doubt; inactive = no such curve, though single readings can be large; an effect the other way counts as inactive or inconclusive.

SMILES	Vif-APOBEC3F blk	Giardia kill	MCF10A rerep	SW480 rereplic	IL-1B inflam inh	Vif-A3G inh
CCOc1ccc(CN=C(N)N=C(N)N)cc1Cl	5%	-11	-4%	-8%	-21	0%
CCOC(=O)c1cnc2ccc(OC(F)(F)F)cc2c1Nc1ccccc1C(=O)O	1%	x	x	x	x	0%
O=C(CSc1nc2c([nH]c3ccccc32)c(=O)n1-c1cccc(C(F)(F)F)c1)N1CCc2ccccc21	u	x	x	x	x	0%
Cc1ccc(-n2nc(CO)c(C(=O)NCc3cccnc3)n2)cc1C	-5%	x	x	x	x	-4%
Cc1ccc(C(=O)N/N=C\c2cccnc2)s1	0%	-25	0%	3%	-9	-8%
CCCCCSc1nnc2c(n1)OC(c1cccn1C)N(C(C)=O)c1ccccc1-2 (configuration not stated)	-1%	-8	10%	0%	-74*	-4%
COc1cccc(-c2cc(C(F)(F)F)n3ncc(C(=O)OC(C)C)c3n2)c1	-6%	x	x	x	x	6%
O=S1(=O)C=CC(Nc2cccc(Cl)c2)C1 (configuration not stated)	3%	4	9%	28%	-89*	-10%
CS(=O)(=O)N(CC(=O)NCCc1ccccc1)c1cccc([N+](=O)[O-])c1	7%	-15	0.65µM*	-34%	10	0%
O=C(O)c1ccc(Nc2nc3ccccc3nc2NS(=O)(=O)c2ccc(F)cc2)cc1	-27%	0	23µM*	-15%	5	-9%
Cc1cccc(NC(=O)c2ccc(N(Cc3ccccc3)S(C)(=O)=O)cc2)c1	1%	x	x	x	x	u
COc1cc(C(=O)Nc2nc(-c3cc(C)ccc3C)c(C)s2)ccc1OCC(=O)Nc1ccc(F)cc1	-14%	6	u	-7%	32	-6%
C#CCN(C[C@@H]1[C@@H](OC(=O)NCc2ccco2)[C@@H](OC(=O)NCc2ccco2)Cn2c(=O)n(CCCCCC)c(=O)n21)S(=O)(=O)c1ccc(C)cc1	-5%	x	x	x	-77*	5%
CCN(CC)CCN1C(=O)c2ccccc2NC1c1ccc(OC)c(COc2ccc(NC(C)=O)cc2)c1 (configuration not stated)	x	15	x	x	x	2%
Cc1ccccc1NC(=O)C(=Cc1ccc(C(=O)O)cc1)C(=O)Nc1ccccc1C	5%	-6	13µM*	u	-106*	-16%
CS(=O)(=O)c1ccc(C(=O)NCCN2C(=O)S/C(=C\c3cccnc3)C2=O)cc1[N+](=O)[O-]	-1%	13	13µM*	2.1µM*	-98*	u
CC[n+]1c(/C=C2/C=C(C)CC(C)(C)C2)sc2ccc(OC)cc21	x	1	16µM*	u	-112*	u
CC(C)CC1Nc2ncnc(N3CCN(c4ccccn4)CC3)c2N(Cc2ccc(Br)cc2)C1=O (configuration not stated)	2%	7	u	-6%	u	-1%
COc1cc2cnc(-c3ccccc3)c(-c3cc(OC)c(OC)c(OC)c3)c2cc1OC	-2%	7	u	u	-51*	u
CC(C)NCC(=O)Nc1c2c(nc3ccccc13)CCC2	15%	-22	-1%	-4%	27	2%
CCc1ccc(OCC(=O)Nc2cccc3c2CCCC3)cc1	-6%	5	2%	7.3µM*	-7	-10%
Cc1ccc2nc(N(CCCN(C)C)C(=O)COc3ccc(Cl)cc3)sc2c1	0%	26	1%	-5%	-28	0%
Nc1ccc(-c2nc3c(ccc4ccccc43)[nH]2)cc1	-16%	23	23µM*	1%	-27	4%
CCC1CCCCN1C(=O)Cn1c(=O)n(-c2ccccc2C(F)(F)F)c(=O)c2c(C)c(C(=O)N(C)C)sc21 (configuration not stated)	3%	x	x	x	x	-1%
Nc1ccc(Oc2ccc3nc(-c4ccccc4)c(-c4ccccc4)nc3c2)cc1	0%	-15	11%	11%	-58*	-9%
SMILES	Vif-APOBEC3F blk	Giardia kill	MCF10A rerep	SW480 rereplic	IL-1B inflam inh	Vif-A3G inh
O=C1C(=O)N(C2CCN(C(=O)c3ccccc3F)CC2)CCN1Cc1ccc(F)cc1	0%	x	x	x	x	5%
Cc1cc(C(=O)CSc2cccc[n+]2[O-])c(C)n1-c1ccc(OC(F)F)cc1	-13%	11	-6%	-5%	9	2%
O=C(NNC(=O)c1ccncc1)Nc1ccc(Cl)cc1	-11%	0	0%	2%	-19	-1%
CCN(CC(=O)Nc1cc(Cl)ccc1C)c1ncnc2sc(C)c(C)c12	4%	23	u	-10%	-61*	-3%
Cc1ccc(C2CC(=O)n3nc(-c4ccc(F)cc4)nc3S2)cc1 (configuration not stated)	-10%	x	x	x	x	0%
COC(=O)c1ccc(NC(=O)c2cc(S(=O)(=O)N3CCc4ccccc43)cn2C)cc1	4%	x	x	x	x	1%
C=CCN1C(=O)/C(=C/c2ccc(OC(C)=O)c(OCC)c2[N+](=O)[O-])SC1=S	u	0	3.7µM*	23%	-76*	-1%
Cc1c(C(=O)N/N=C/c2cccnc2)sc(N)c1C#N	u	1	u	u	-63*	u
Cc1ccc(S(=O)(=O)CC(N)=O)cc1	3%	1	u	5%	28	2%
Cn1c(=O)n(CCc2ccccc2)c(=O)c2c1nc1n2CCCN1CCc1ccccc1	1%	10	21µM*	u	u	-3%
CN1C/C(=C/c2ccsc2)C(=O)/C(=C/c2ccsc2)C1	u	-4	18µM*	3.3µM*	-94*	u
CCOCCCNC(=O)/C(C#N)=C/c1ccc(C(=O)OC)cc1	-2%	19	3%	22%	-10	1%
CCOc1ccc2[nH]cc(C(=O)NCc3ccccc3)c(=O)c2c1	-7%	32	3%	0%	-10	-12%
O=C(NCC(c1cccs1)N1CCOCC1)c1ccc(Cl)c([N+](=O)[O-])c1 (configuration not stated)	3%	11	u	4%	-94*	u
O=C(COc1ccc(Br)cc1CNC1CCCC1)Nc1ccccc1	4%	10	9%	8%	-63*	4%
COc1ccc(CCNC(=O)C(=O)NCC(c2ccco2)S(=O)(=O)c2cccs2)cc1 (configuration not stated)	-1%	x	x	x	x	4%
COCCn1nnnc1C(c1cccs1)N1CCN(c2cc(C)ccc2C)CC1 (configuration not stated)	-2%	2	-4%	-3%	-53*	-5%
COc1cc(C2C(C(=O)OC(C)C)=C(C)N=C3SCCC(=O)N32)ccc1OCc1ccccc1 (configuration not stated)	3%	x	x	x	x	-1%
O=C(NCCc1cccs1)C1CC(c2c(Cl)cccc2Cl)=NO1 (configuration not stated)	-1%	-24	1%	12%	0	9%
COc1cc2ccccc2cc1C(=O)Nc1ccc(Cc2ccncc2)cc1	-1%	8	21µM*	18µM*	-72*	-5%
